About 3,700 (7%) of roughly 53,000 sequences were called active.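 Rule for the calls: active = gene knockdowns whose robust z-score for IL-1 alpha signal is at least 2 or at most -2, so actives lie on both sides; inactive = the rest.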 Only a selection was taken, and actives are over-represented in it overall.
experiment: Components of the Cytosolic LPS Sensing Pathway: Gene Identification via Genome-wide siRNA Screen; settings: RAW264.7 macrophages, IL-1a HTRF, actives lie on both sides, screened at 100 nM (by protocol), cells primed 5 h with Pam3CSK4 first;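 note: robust z of the log signal after scaling to non-targeting control siRNA wells of the plate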
Method in brief: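 RAW264.7 mouse macrophages reverse-transfected with single siRNAs (100 nM final) for 48h, primed with Pam3CSK4 for 5 hours, then transfected with LipidA for 24 hour. Supernatant IL-1a read by HTRF; values normalized to negative-control median, log-transformed robust z-scores.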

z-score, active:
GGAUCACAGCAGAAGAAAUTT against Tmem144 -2.95
CGGGCUGAUUCAACUGGUGTT against Kif1b 3.64
GGCUGAAGCUCGACUGAAGTT against Abcf3 2.35
GGUGCAAGAUCAAGAACUGTT against C1ra 2.78
GGUAAGGAAAACAAAUAUGTT against En1 2.13
GCCUUUCUCGUUCCUAUAGTT against Plgrkt -2.42
GGACUUGGAGAGCAAAAGCTT against Ano2 -2.14
GGUUUGAACUUCAGCAACUTT against Adam15 -2.17
GCAGGACAAGGACAACACUTT against Dyrk2 -2.1
GGCGGUUUUAGUGAAUAACTT against Golm1 2.17
CGAACGUGAUGAGUUAUGGTT against Vmn1r83 -2.67
GGGAAAUUUCUCUACAUCUTT against Npas1 2.2
GGUCUUUGCUACCAACCUGTT against Fignl1 -2.15

z-score, inactive:
CCAACAACGGCAUUCACUATT against Ebf3 -0.676
GGAUGACCAUGAAAGCUGUTT against Vps13b 1.87
GGAAACUGGAUCAAACCAUTT against Smarcd3 -0.707
GAAGAUUAUCCAUUGCCCGTT against Lce1h 0.689
GGUUUUAUCAGAAUGUCAGTT against Atpaf2 0.464
GGGCAACUGUACGUACCAUTT against Cd93 0.0137
GGUCGUGAUAAACAUAUCATT against Cep85 -1.1
GGCAUCUUUGGAGACUGGUTT against Sycn 0.598
GCAUUUUCUAGAUGGAAGCTT against Hao1 0.748
GGUGCUAGGAAUGAACGGGTT against Ripply1 0.478
GGUUGUUUGACCAACAGCUTT against Inpp5d -1.51
CCUUGUAGUAAUAGGGAUGTT against Olfr116 0.681
GCUCAUGUAGGAUGUAUAUTT against Olfr146 -0.483
GGGCAGCUCAUGUCCUAUATT against Scfd2 -0.421
GGUUCAGACAACUCAGUGGTT against Pbx1 0.813
CCAGAUGGAAAGCGAAAAATT against Thra -0.27
GGAGUUGUAGUGAGGGUCATT against Fcgbp -0.971
GCUGUUCAUAUAUCUUGCUTT against Olfr1386 1.17
GGUCUCGAAUGUAUGGUGCTT against Bicc1 1.14
CCAGAGUACAGUGUAGUCATT against Hspb6 0.508
GCAUAGCAGGAAGGCCUUGTT against Htr6 0.183
GCAUCUACCAUGGAAAUAUTT against Clcn7 0.053
CGAGUGCUUCUCUUGACAUTT against Mrpl22 -0.43
GCCAACCUGAAACCAUCUATT against Ptprg 0.0567
GGAAGAGUUGGAGAAAAUUTT against Tex46 2
CGCCUACUGCUUCAGGAUATT against Cgrrf1 1.27
GCAAGAUACUGACCACUAGTT against Krt25 0.14
GGACACAGACAUCCUCUUGTT against Sult5a1 1.04
GCACUUUAAGAUCAACCGGTT against Bcar3 0.521
GGAUCAUUUGUUAAUGUACTT against Ddx3y 0.0896
GGAGGGACUUACCACAAGGTT against Timeless 0.282
GGCAGCUGAUCAGAAAUCATT against Gabrg3 -1.13
GCACAUGUCUGUGAUUCAATT against St8sia1 -0.166
GGCACUUAAGUAUUCUUCATT against Wac -0.412
GCUACGUGUACCUGGAGUGTT against Cpeb1 -0.502
CCUCAAGGCAGUUCAUAUUTT against Zfp790 -0.334
CCAGGAACCUAUUGAAUCUTT against Plpp7 1.15
CCAAACUUAAGCCUAUUCUTT against Mme 1.32
GCGGCUACGUGUUUGACUATT against Csnk1g2 -0.735
GCACUUAUGAUGUCCUAUUTT against Sema4b 0.606
GGUGAACUGUAAUGGCUUCTT against Smyd2 -0.209
GGAGCUCCUACCAAGACUUTT against Klhl38 1.07
GCAGACCAGACAGUAUUACTT against Zeb1 1.22
GGACUCAUAUCCUUACAUATT against AI854703 -0.0584
GGAUCCCAUUAGAAAGAAATT against Cbx2 0.316
GGUCAGUAUCAGAAUGAUCTT against Rft1 -0.831
GGGACUGUACCCAGUUUAATT against Ccl27a 1.62
GUUCCACUACUUCUGCUCCTT against Olfr583 0.41
GCCUGGUACAGAACCAGUATT against Ntsr2 0.547
GCCAUUAAGAUCGCUUACUTT against Selenop -0.432
GGCUGUGGUGAAGACUUUCTT against Cd81 -1.06
GGGUUGAUAGAAGUUUUUATT against Cpeb1 0.612
GGGUUGUUUGUCUUGUUCGTT against Rspo2 0.847
GGGCUCUUGUGUUAAGGCATT against Krt27 -0.119
GCAUUACCAAAAGCAGUCUTT against Lyn -1.46
GCAGUCUUUUGGAUAGGUUTT against Ccni 0.86

From PubChem BioAssay AID1508600 (Functional Genomics Laboratory (NCATS/FGL), 2020)
